Screens deposited in PubChem by several laboratories.
MEKK2wt PB1 HTS = raises or lowers MEK5 binding to wildtype human MEKK2 PB1 domain; 290,000 tested, 1.1% active; binding response (% of control), % at 10 µM; AID 1531; bead flow cytometry, Alexa488-MEK5 binding to MEKK2 WT; actives lie on both sides; in the data active = binding response below about 67% or above about 130%
MEKK3 PB1 HTS = MEKK3-MEK5 PB1 interaction, increase or decrease; bead-based flow cytometry, Alexa488-MEK5 binding to MEKK3; actives lie on both sides; 0 = blocked by unlabeled MEK5, 100 = vehicle; binding response (% of control), % at 10 µM; 290,000 tested, 1.4% active;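 active = binding response more than 3 SD above or below the average of its plate-row segment, actives on both sides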;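 note: Alexa488 bead fluorescence after subtracting the streptavidin-only scavenger bead signal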
TMEM16A inh = blocks the mouse calcium-activated chloride channel TMEM16A; Q8BHY3; HEK293 TMEM16A/YFP iodide influx fluorescence, ionomycin; normalized B-score (activity score, 25-100; higher = stronger inhibition) at 10 µM; 310,000 tested, 1.2% active;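 active = ratio plate-corrected score three or more library SD toward inhibition, starting fluorescence score within five deviations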;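 note: score derived from kinetic fluorescence span divided by baseline fluorescence per well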
Target sequence (Q8BHY3 whole entry, looked up): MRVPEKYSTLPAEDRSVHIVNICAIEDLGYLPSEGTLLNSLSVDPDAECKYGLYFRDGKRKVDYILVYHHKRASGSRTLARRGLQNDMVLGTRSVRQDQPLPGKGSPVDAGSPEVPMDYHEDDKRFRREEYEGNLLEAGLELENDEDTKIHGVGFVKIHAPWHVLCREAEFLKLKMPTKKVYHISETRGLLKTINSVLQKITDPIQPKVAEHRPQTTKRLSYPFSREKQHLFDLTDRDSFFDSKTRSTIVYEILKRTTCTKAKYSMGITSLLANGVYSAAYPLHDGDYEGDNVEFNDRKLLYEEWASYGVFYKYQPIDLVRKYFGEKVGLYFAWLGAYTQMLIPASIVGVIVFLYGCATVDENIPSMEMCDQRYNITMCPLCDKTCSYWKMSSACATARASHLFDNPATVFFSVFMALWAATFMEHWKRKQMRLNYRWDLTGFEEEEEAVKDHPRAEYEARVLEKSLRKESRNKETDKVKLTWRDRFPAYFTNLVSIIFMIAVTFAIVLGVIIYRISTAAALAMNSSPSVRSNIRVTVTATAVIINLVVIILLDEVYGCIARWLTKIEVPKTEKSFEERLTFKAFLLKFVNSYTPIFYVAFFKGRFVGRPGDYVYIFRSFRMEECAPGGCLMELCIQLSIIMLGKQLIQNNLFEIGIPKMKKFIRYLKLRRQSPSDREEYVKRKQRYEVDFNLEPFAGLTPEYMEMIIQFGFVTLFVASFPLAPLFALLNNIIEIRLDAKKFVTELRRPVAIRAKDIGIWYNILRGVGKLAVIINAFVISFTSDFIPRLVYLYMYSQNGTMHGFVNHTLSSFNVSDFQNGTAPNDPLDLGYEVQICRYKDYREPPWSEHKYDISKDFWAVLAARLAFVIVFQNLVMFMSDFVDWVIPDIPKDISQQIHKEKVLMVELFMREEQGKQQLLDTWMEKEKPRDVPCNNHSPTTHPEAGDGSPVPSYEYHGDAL
MEKK2 mut-MEK5 = signal of MEK5 binding to mutant human MEKK2 PB1 domain; 290,000 tested, 0.35% active; bead flow cytometry, Alexa488-MEK5 binding to MEKK2 mutant; percent response, % at 10 µM; in the data active = percent response above about 24%, passing the limit was not always enough
TMEM16A act = activates or potentiates the mouse TMEM16A chloride channel | Q8BHY3 | B-score at 10 µM | HEK293 TMEM16A/YFP-H148Q/I152L, iodide quench fluorescence; active compounds read low | 340,000 tested, 0.3% active;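 active = fluorescence-ratio B-score plate-corrected deviation score at least 3 library SD below zero, with starting fluorescence score within 5 deviations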;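 note: channel opened by trigger with iodide after compound preincubation; score built on the fluorescence ratio of max minus min over baseline; more negative score means more quench and so TMEM16A activation or potentiation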
NTR1 ag = agonists of human neurotensin receptor NTR1; activation, % at 20 µM; 330,000 tested, 0.17% active; NTR1-U2OS beta-arrestin-GFP spot imaging, agonist mode; P30989;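 active = activation at or above 40% of the spot to cytoplasm intensity ratio, with at least 20 cells analyzed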;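 note: 0% = DMSO without peptide and 100% = 100 nM NTR1 peptide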
MEKK2wt confirm = raises or lowers MEK5 binding to wildtype human MEKK2, retest | bead flow cytometry, Alexa488-MEK5 binding to MEKK2 WT; actives lie on both sides | binding response (% of control), % at 10 µM | 5,900 tested, 2.4% active | shares compounds with MEKK3 PB1 HTS; in the data active = binding response below about 16% or above about 210%; inactive = in between
MEKK2mut-MEK5 = signal of MEK5 binding to mutant human MEKK2, retest | shares compounds with MEKK3 PB1 HTS | bead flow cytometry, Alexa488-MEK5 binding to MEKK2 mutant | percent response, % at 10 µM | 5,900 tested, 2% active | AID 1893; in the data active = percent response mostly above about 71%, no sharp cut-off; inactive = mostly below about 38%;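 note: higher means compound restores mutant binding toward wildtype level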
MEKK3-MEK5 inh = confirmation of inhibitors of MEK5 binding to human MEKK3; 5,900 tested, 1.8% active; shares compounds with MEKK3 PB1 HTS; bead flow cytometry, Alexa488-MEK5 binding to MEKK3; active compounds read low; binding response (% of control), % at 10 µM;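 active = binding response below 72% of control, or above a set upper limit, though filed actives all read lower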;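 note: 100% = DMSO only wells and 0% = binding blocked by excess unlabeled MEK5; lower values mean stronger disruption of MEK5 binding to MEKK3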
* hit, by the source's call; i = inactive; / = no result given; [ ] = remark or other dose. Sampled rows, rich in hits. Any-hit rate of the full collection: about 3.4%.

SMILES	MEKK2wt PB1 HTS	MEKK3 PB1 HTS	TMEM16A inh	MEKK2 mut-MEK5	TMEM16A act	NTR1 ag	MEKK2wt confirm	MEKK2mut-MEK5	MEKK3-MEK5 inh
Cc1cc(-c2nnnn2-c2cc(Cl)cc(Cl)c2)no1	112.0	131.0*	i	26.0	i	0.9	99.0	-9.0	101.0
CCN(CC)CCNC(=O)c1cc2c(s1)-c1ccccc1SC2	146.0*	107.0	i	25.0*	i	-2.2	129.0	13.0	105.0
Cc1nn(CC2CC2)c(=O)n1-c1cccc(Cl)c1	133.0	154.0*	i	5.0	i	-1.8	97.0	-5.0	98.0
COc1ccccc1-c1c(C)nn2c(N)c(-c3ccccc3)cnc12	103.0	106.0	i	3.0	i	4.4	/	/	/
CC(C)c1ccc(NNC(=O)C2CCC2)cc1	103.0	103.0	i	1.0	i	0.6	/	/	/
C/C(N)=C(/C#N)C(=O)COC(=O)Cc1coc2ccc3ccccc3c12	87.0	88.0	i	-11.0	i	6.9	/	/	/
COc1ccc(N=C2S/C(=C\c3ccc(OCC(=O)O)cc3)C(=O)N2CCc2c[nH]c3ccccc23)cc1	65.0	79.0	/	-16.0	i	2.2	/	/	/
O=C(Nc1cccnc1Cl)c1cc2c(s1)-c1ccccc1OC2	96.0	98.0	i	0.0	i	2.7	/	/	/
CC1CCN(CCCNC(=O)C2CCN(S(=O)(=O)N3CCCCC3)CC2)CC1	115.0	123.0*	i	13.0	i	-0.6	103.0	0.0	102.0
Cc1ccc(C(=O)OCC(=O)NC2CCCC(C)C2C)cc1S(=O)(=O)N1CCCCC1 (centres undefined)	/	/	/	/	i	-0.7	/	/	/
CCOC(=O)/C(N=Nc1c(Br)cc(Br)cc1Br)=C(\C)O	120.0	126.0*	i	5.0	i	3.9	95.0	3.0	93.0
O=C(O)C1CCCN(S(=O)(=O)c2ccc(Br)cc2)C1 (centres undefined)	18.0*[inhibitor]	11.0*[inhibitor]	i	-55.0	i	0.0	101.0	2.0	101.0
CC(=O)c1cccc(OCC(O)CNCCc2ccc(Cl)cc2)c1 (centres undefined)	115.0	103.0	i	22.0	i	0.3	/	/	/
COc1ccc(N(C)C(=O)c2cn(CC(C)C)c(=O)c3cc(OC)c(OC)cc23)cc1	103.0	103.0	i	6.0	i	-0.3	/	/	/
O=C(CCc1ccccc1)NC1(Cc2ccccc2)CCN(CCCc2ccccc2)C1=O (centres undefined)	/	/	/	/	i	2.3	/	/	/
COc1cccc2c(N/N=C/c3ccc(O)c(O)c3)cc(C)nc12	105.0	103.0	i	2.0	i	0.8	/	/	/
CC(=O)Nc1ccc2c(CN3C(=O)NC(C)(c4ccc(C)cc4)C3=O)cc(=O)oc2c1 (centres undefined)	86.0	96.0	i	-11.0	i	1.2	/	/	/
COC(=O)c1ccc2c(=O)n(-c3ccccc3)c(SCN3C(=O)c4ccccc4C3=O)nc2c1	98.0	74.0*[inhibitor]	i	1.0	i	3.3	104.0	4.0	105.0
CC1(C)CC(=O)C2=C(C1)Nc1ncnn1C2c1cccs1 (centres undefined)	124.0	145.0*	i	1.0	i	-0.8	110.0	6.0	107.0
Cc1cc(C2=NNC(=NCCc3ccccc3)SC2)c(C)n1-c1c(C)n(C)n(-c2ccccc2)c1=O	50.0	50.0*[inhibitor]	i	-11.0	i	1.7	94.0	-5.0	93.0
CCc1ccc2nc(N(CCCN(C)C)C(=O)c3ccc(S(=O)(=O)N(C)C4CCCCC4)cc3)sc2c1	210.0*	114.0	i	51.0*	i	10.4	194.0	58.0	107.0
OCCOCCOc1ccc(-c2nn[nH]n2)cc1	97.0	74.0*[inhibitor]	i	-1.0	i	-0.2	101.0	1.0	94.0
COc1cc(/C=N/NC(=O)COc2cc(C)cc(C)c2)ccc1OS(=O)(=O)c1ccc(C)cc1	98.0	135.0*	i	0.0	i	3.8	98.0	1.0	101.0
COc1ccc(C2C(C(=O)c3ccco3)=C(O)C(=O)N2c2nnc(C)s2)cc1 (centres undefined)	97.0	101.0	i	-1.0	i	2.1	/	/	/
C=CCc1cccc(CNc2c(C)n(C)n(-c3ccccc3)c2=O)c1O	98.0	100.0	i	1.0	i	2.2	/	/	/
SMILES	MEKK2wt PB1 HTS	MEKK3 PB1 HTS	TMEM16A inh	MEKK2 mut-MEK5	TMEM16A act	NTR1 ag	MEKK2wt confirm	MEKK2mut-MEK5	MEKK3-MEK5 inh
CSc1nsc(SCC(=O)Nc2ccccc2)n1	100.0	103.0	i	-1.0	i	-0.8	/	/	/
Clc1ccccc1CNc1nc2ccccc2n2cnnc12	98.0	105.0	i	2.0	i	2.9	/	/	/
CCOc1ccc2[nH]c(=S)[nH]c2c1	104.0	105.0	i	-2.0	i	0.2	/	/	/
COc1ccccc1NC(=O)CCCCCN1C(=O)c2cccc([N+](=O)[O-])c2C1=O	108.0	101.0	i	2.0	i	-0.3	/	/	/
CCCC(=O)NC(=S)Nc1nc(-c2ccc(OC)cc2)cs1	104.0	137.0*	i	1.0	i	5.5	100.0	1.0	109.0
CCOC(=O)Cc1csc(NC(=O)Cc2ccc([N+](=O)[O-])cc2)n1	102.0	132.0*	i	1.0	i	2.0	125.0	10.0	111.0
O=C(NCc1cn(-c2ccccc2)nc1-c1ccccc1)c1ccc([N+](=O)[O-])cc1	122.0	131.0*	i	2.0	i	1.5	99.0	-2.0	95.0
O=C(NNC(=O)c1cccc(C(F)(F)F)c1)c1ccncc1	104.0	98.0	i	-1.0	i	-0.8	/	/	/
Cc1ccc(Cn2ncc3c(N4CCN(CCc5ccccc5)CC4)ncnc32)cc1	95.0	87.0	i	-10.0	i	7.7	/	/	/
CCOC(=O)CSc1nnc(SCCN2C(=O)c3ccccc3C2=O)s1	/	/	i	/	i	1.0	/	/	/
COc1cccc(NC(=O)c2ccco2)c1	1.0*[inhibitor]	1.0*[inhibitor]	i	-41.0	i	-1.4	105.0	-2.0	98.0
O=C(Nc1ccc(N2CCOCC2)c(F)c1)c1cccs1	114.0	105.0	i	7.0	i	-0.2	/	/	/
COc1cc(C2c3cc(O)c(OC)cc3CC(C(=O)O)C2CO)ccc1O (centres undefined)	/	/	/	/	i	/	/	/	/
Cn1nc(C(=O)OCC(=O)Nc2ccc(C(N)=O)cc2)c2ccccc2c1=O	/	/	/	/	i	-1.0	/	/	/
